The values that follow come from paper PMC7826789 (International Journal of Molecular Sciences, 2021).

For the compound `CCOc1ccc2c(-c3ccnc(Nc4cc(OC)cc(C(F)(F)F)c4)n3)cnn2n1` [GW807982X], the Kinases covered result in the test on NEK6 is given as “NEK6”. As to `O=C(O)/C=C/C(=O)O.OCCCNc1nccc(-c2c(-c3ccc(F)cc3)nn3cc(C(F)(F)F)ccc23)n1` [GW569293E], the Kinases covered result with NLK is “NLK”. As for `COc1ccccc1-c1cc(/C=C2\C(=O)Nc3ncc(Br)cc32)cc(Br)c1O` [GW442130X], the Kinases covered entry in the test on NTRK1 is “NTRK1”; in the test with NTRK3, “NTRK3”. Take `Nc1ncnc2occ(-c3ccc(NC(=O)Nc4cc(C(F)(F)F)ccc4F)cc3)c12` [GW770249X]: the Kinases covered entry in the test on NTRK1 is given as “NTRK1”; in the test on PDGFRA, “PDGFRA”. As for `Fc1ccc(-c2nn3ccccc3c2-c2ccncc2)cc1` [GW434756X], the Kinases covered result in the test on NLK is “NLK”. On to `CCC(=O)Nc1cccc(Oc2nc(Nc3ccc(N4CCN(C)CC4)cc3OC)ncc2Cl)c1` [WZ4003], for which the Kinases covered entry in the test on NUAK1 was “NUAK1”; with NUAK2, “NUAK2”.

Take `O=C(Nc1n[nH]c2cc(-c3cccc(F)c3)ccc12)C1CC1` [SB-735464]: the Kinases covered entry in the test with NLK is recorded as “NLK”.

In the case of `COc1cc2nccc(Nc3ccc(OCc4ccc(NC(C)=O)cc4)cc3)c2cc1OC` [GW440135], the Kinases covered result with PDGFRA is “PDGFRA”. `C[C@@H](Oc1cc(-n2cnc3ccc(OC4CCN(C)CC4)cc32)sc1C(N)=O)c1ccccc1Cl` [GSK579289A]: in the test on NEK9, the Kinases covered entry is given as “NEK9”. `Cc1nc(Nc2cnn(C3CCNCC3)c2)nc2c1N(C)C(=O)c1cc3ccccc3cc1N2C` [HTH-01-015]: the Kinases covered result with NUAK1 is reported as “NUAK1”. On to `Cc1cn(-c2cc(NC(=O)c3ccc4c(c3)CN(c3cncnc3)C[C@@H]4C)cc(C(F)(F)F)c2)cn1` [D2202-1], for which the figures for the Kinases covered result with NTRK1 and in the test with NTRK2 were “NTRK1” and “NTRK2”, respectively.
